Measurements as given in PubChem BioAssay (NCI).
The panel holds about 83,000 compounds, 20% with a hit somewhere; the sample as a whole holds those more often.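 96-well plates, one dose, 48 hours. Percent growth reported; active if below 10.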 A number with no mark means an inactive call.

The molecules below were run on OVCAR-5 ovarian (assay: NCI-60 one-dose screen, 48 h (100 = growth as untreated, 0 = no growth, -100 = all killed)). Conditions: 10 µM.

With CCCCOC(OCCCC)c1ccccc1 as the molecule, how does the growth read?
Its growth is 107%.

How did the growth turn out when O=C(O)c1cccc([N+](=O)[O-])c1O was run?
The growth was 112%.

How did the growth turn out when O=C1c2ccccc2C(=O)N1OCc1ccccc1 was run?
Its growth is 97.2%.

How did the growth turn out when C[C@@H](c1ccccc1)[C@@H](C(=O)O)c1ccccc1 was run?
The growth was 105%.

For CC1=CC(C)(C)NC(=S)N1c1ccc(S(=O)(=O)O)c2cccc(S(=O)(=O)O)c12, which growth is on record?
The growth was 105%.

CC(=O)OC(OC(C)=O)C1CCCO1 (centres undefined) was tested. Which growth did it give?
The growth was 100%.

For c1ccc2c(N3CCCCC3)ncnc2c1, which growth is on record?
The growth was 99.9%.

For S=c1nn[nH]c2ccccc12, which growth is on record?
The growth was 105%.

With O=[N+]([O-])c1ccc(Sc2ccncn2)c([N+](=O)[O-])c1 as the molecule, how does the growth read?
The growth was 96.3%.

Which growth does the source give for O=c1[nH]c(O)c(/C=C2/C=Nc3ccccc32)[nH]1 here?
The growth was 96%.

CC1OC(Oc2c(-c3ccc(O)c(O)c3)oc3cc(O)cc(O)c3c2=O)C(O)C(O)C1O (centres undefined) was tested. Which growth did it give?
Its growth is 108%.

Which growth does the source give for Cc1ccc(O)c(C(=O)c2ccccc2)c1 here?
The growth was 96.3%.

For OCC1OC(OC2C(O)C(CO)OC2(CO)OC2OC(CO)C(O)C(O)C2O)C(O)C(O)C1O (centres undefined), which growth is on record?
Its growth is 107%.

How did the growth turn out when C[N+](C)(C)C(=O)c1ccccc1 was run?
The growth was 98.7%.

For O=[N+]([O-])c1ccc(Cl)c(S(=O)(=O)O)c1, which growth is on record?
Its growth is 105%.

How did the growth turn out when Cc1cc2ccccc2c(O)c1C#N was run?
Its growth is 103%.

How did the growth turn out when COc1ncnc2c1cnn2C was run?
Its growth is 103%.

With NC(C(=O)O)c1ccc([N+](=O)[O-])cc1 (centres undefined) as the molecule, how does the growth read?
Its growth is 92.2%.

For CC(O)COc1ccc(-c2ccccc2)cc1 (centres undefined), which growth is on record?
Its growth is 98.9%.
